Only some compounds are listed: those with a hit (about 3.9% of all), similar ones and a draw of the others.
HIF-2a block: HIF-2a reporter inhibitors, primary screen, luminescence, 786-0 RCC cells. 0.72% of 360,000 active. inhibition, % at 18.8 µM. 786-0 RCC cells HIF-2a reporter, luciferase luminescence, overnight. AID 624352, 2012;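 active = inhibition of the luminescence signal of 40% or more relative to plate controls, in a single-dose primary screen at 18.75 µM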
TROY NFkB inh: inhibitors of TROY-driven NF-kB signaling, primary screen, Q293 LMP1-TROYcd cells, NF-kB luciferase, uHTS; inhibition, % at 10 µM; Q293 LMP1-TROYcd NF-kB luciferase reporter, 4 h; 0.98% of 360,000 active;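 active = compounds whose plate-normalised and pattern-corrected inhibition of the luciferase reporter signal at the single screening dose is 50% or more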
CF NFkB block: inhibitors of PAF-induced NF-kB signaling, primary screen, cell-based, GFP fluorescence, uHTS; KKLEB NF-kB-GFP reporter, GFP fluorescence overnight; inhibition, % at 5 µM; 0.86% of 360,000 active;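 active = at least 50% inhibition at 5 µM, scaled per plate between neutral and stimulator controls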;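 note: PAF is a Pseudomonas aeruginosa culture filtrate used as stimulus; plate controls were PAF-stimulated DMSO wells for no effect and unstimulated DMSO wells for full effect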
KKLEB cytotox: cytotoxicity in KKLEB CF airway cells, primary screen, cytotoxicity control for CF NF-kB inhibitor project, cell-based, uHTS, fluorescence assay plates; KKLEB CF airway cells viability, ATPlite luminescence, overnight; stronger effect = lower value; cells stimulated with P. aeruginosa culture filtrate; activity change (cytotoxicity), % at 5 µM; 0.36% of 360,000 active;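 active = corrected activity change at or below -50% at 5 µM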
Peg3 prom inh-1: Peg3 promoter-driven luciferase inhibitors, primary screen, cell-based, HeLa, luciferase luminescence; HeLa PEG-Prom luciferase reporter, overnight; inhibition, % at 20 µM; 1.7% of 360,000 active; AID 588405, 2011;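 active = inhibition of at least 50% at 20 µM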
TWEAK Fn14 block: inhibitors of TWEAK-Fn14 signaling, primary screen, luciferase reporter cells, uHTS. TWEAK-stimulated Fn14 reporter cells, luciferase luminescence, 8 h. 2% of 360,000 active. inhibition, % at 10 µM; in the data active = inhibition above about 50%
Peg3 prom inh-2: Peg3 promoter reporter inhibitors, retest, confirmation, cell-based, HeLa, luciferase reporter, single concentration; shares compounds with Peg3 prom inh-1; HeLa PEG-Prom luciferase reporter, luminescence, overnight; AID 602417, 2012; inhibition, % at 20 µM; 84% of 1,300 active;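 active = at 20 µM dose, 40% or more inhibition averaged across four replicates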
Mdm2 MdmX conf: retested Mdm2-MdmX interaction blockers, confirmation, cell-based, luminescence, single concentration, set 2. shares compounds with HIF-2a block. SaOS-2 split-luciferase Mdm2/MdmX complementation. inhibition, % at 8 µM. 99% of 740 active. AID 504601, 2011;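 active = mean inhibition of the luminescence signal across two replicates at or above 26 percent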
HIF-2a inh conf: HIF-2a reporter inhibitor retest, confirmation, luminescence, 786-0 RCC cells. shares compounds with HIF-2a block. HIF-2a luciferase reporter luminescence, overnight. inhibition, % at 18.8 µM. 56% of 1,800 active. AID 651580, 2012;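 active = mean inhibition across four replicates of at least 40 percent at the single tested concentration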
HIF-1a counter: HIF-1a luciferase reporter signal reduction – MiaPaCa-2 cells, single concentration, counter-screen for HIF-2a inhibitor project, confirmation; shares compounds with HIF-2a block; 72% of 1,800 active; inhibition, % at 18.8 µM; MiaPaCa-2 HIF-1a luciferase reporter, desferoxamine, overnight; AID 651589, 2012;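 active = mean inhibition of the reporter signal across four replicates at the single tested dose of 50% or more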
An asterisk follows results filed as active; / = not tested or not shown.

SMILES | HIF-2a block | TROY NFkB inh | CF NFkB block | KKLEB cytotox | Peg3 prom inh-1 | TWEAK Fn14 block | Peg3 prom inh-2 | Mdm2 MdmX conf | HIF-2a inh conf | HIF-1a counter
O=C(Nc1ccc(S(=O)(=O)NC2=NCCCCC2)cc1)c1ccc([N+](=O)[O-])s1 | 60* | 12 | 39 | -1 | 69* | -2 | 77* | / | 21 | 106*
CN(CCOC(=O)c1cccc(F)c1)Cc1ccccc1 | 18 | -12 | 15 | -18 | 10 | -6 | / | / | / | /
Cc1cc(C)c2ccc(N)nc2c1O | 9 | 9 | -28 | -3 | 70* | 69* | 58* | 89* | / | /
O=[N+]([O-])c1ccccc1S(=O)(=O)NCCSCc1ccco1 | 11 | 16 | -20 | 1 | 8 | -3 | / | / | / | /
CCCCCCCNC(=O)C1(CC2CC(c3cccc(Br)c3)=NO2)CCNCC1 (stereo unspecified) | -74 | -48 | 26 | -23 | 99* | -81 | 99* | 103* | / | /
CCOC(=O)c1ccc2nc(Nc3nc4ccc(F)cc4s3)sc2c1 | 91* | 87* | 25 | -10 | 96* | 99* | 93* | / | 93* | 73*
CCOc1ccc(N2CC(C(=O)N3CCCc4ccccc43)CC2=O)cc1 (stereo unspecified) | -11 | 11 | -9 | -12 | 20 | 23 | / | / | / | /
Cc1ccc(OC(=O)CN2C(=O)c3ccccc3C2=O)cc1C | 5 | -5 | -20 | 10 | -7 | 9 | / | / | / | /
O=C(CSc1nnc(CNC(=O)c2ccco2)o1)Nc1ccc(F)cc1 | -1 | -13 | -11 | 7 | -7 | 37 | / | / | / | /
CC(C)(C)OC(=O)[C@H](Cc1ccccc1)NC(=O)c1[nH]cnc1C(=O)Nc1cccc(Cl)c1 | 18 | -10 | 22 | -18 | 32 | 14 | / | / | / | /
CC(OC(=O)CNC(=O)C1CCCCC1)C(=O)NCc1ccccc1 (stereo unspecified) | 1 | 4 | 25 | -19 | 6 | 17 | / | / | / | /
O=c1cnnc(N/N=C/c2ccccn2)[nH]1 | 14 | 20 | 11 | -2 | 62* | -7 | 73* | 87* | / | /
C[C@@H]1CN([C@@H](C)CO)C(=O)CCCn2nncc2CO[C@H]1CN(C)C(=O)CCC(F)(F)F | 7 | 6 | -38 | 13 | 9 | 7 | / | / | / | /
Cc1ccc(-c2nnc(SCC(=O)Nc3ccccc3F)o2)cc1 | 77* | 78* | -11 | -22 | 89* | 86* | 85* | / | 89* | 96*
O=C1c2ccccc2S(=O)(=O)N1Cc1nc2ccccc2s1 | 67* | 79* | 1 | -1 | 93* | 103* | 58* | / | 76* | 75*
COc1ccc(-c2cc3ccccc3[nH]2)cc1 | -311 | -20 | -15 | 14 | -295 | 17 | / | / | / | /
CCOC(=O)c1c2c3c(cccc3n(C)c1=O)C(=O)c1ccccc1-2 | -2 | 6 | -38 | -13 | 36 | 11 | / | / | / | /
COCCn1c(C)cc(C(=O)CSc2nnc(C)s2)c1C | 70* | 13 | 4 | -8 | 95* | 91* | 74* | / | 84* | 37
O=c1c2ccccc2cnn1-c1nc2ccccc2[nH]1 | 92* | 89* | -14 | -51* | 107* | 97* | 95* | / | 94* | 99*
